VACV Venus inh: qHTS for Stage-Specific Inhibitors of Vaccinia Orthopoxvirus: Venus Reporter Primary qHTS. AID 720580, 2013. 0.46% of 330,000 active. Potency, µM (top dose mostly 36.5 µM), most hits filed as inhibitors. Vaccinia virus Venus reporter expression, fluorescence; calls by dose curve; tested in A549 cells; also: nearly all actives have a fitted effect of over 30% in size
HCV inh: qHTS Assay for Inhibitors of Hepatitis C Virus (HCV) | Huh7.5.1 HCVcc-Cre infection, luciferase reporter, 44 h | Potency, µM (series often up to 41.8 µM), hits mostly inhibitors | 3.4% of 340,000 active | AID 651820, 2012; active = well fitted inhibition curve with a large enough effect; inconclusive = small, poorly fitted or top-dose-only effect, or another doubt; inactive = no such curve, though single readings can be large or run the other way
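1,000 cells/well; 4 h culture; + compound; + HCVcc-Cre (~0.5 moi); 44 h; luciferase substrate, RT 15 min; read 15 sec.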
Vaccinia mCherry: qHTS for Stage-Specific Inhibitors of Vaccinia Orthopoxvirus: mCherry Reporter Primary qHTS. Vaccinia virus mCherry reporter infection, fluorescence. Potency, µM (top dose mostly 36.5 µM), hits mostly inhibitors. 0.63% of 310,000 active. AID 720579, 2013; calls by dose curve; tested in A549 cells; also: nearly all actives have a fitted effect of over 35% in size
HCMV antiviral: qHTS Assay for inhibitors of the human cytomegalovirus (HCMV); HFF cells, HCMV-luciferase reporter, 72 h; hits give low values; activity change, negative = inhibition, % at 57.5 µM; 4.5% of 410,000 active; AID 1259415, 2018; in the data active = activity change below about -60%; inconclusive = no clear call, values can overlap the other calls; inactive = above about -39%
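Two-dose cell screen: HFF monolayers treated with compounds and infected with luciferase-expressing HCMV at 1 PFU/cell, 72 h at 37C, then lysed for luciferase measurement.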
Lassa entry inh: qHTS for Inhibitors of binding or entry into cells for Lassa Virus; Lassa virus pseudotype entry inhibition, cell reporter; Potency, µM (doses to about 37.9 µM), most hits filed as inhibitors; 1.2% of 300,000 active; calls by dose curve; tested in HEK293 cells; also: nearly all actives have a fitted effect of over 50% in size
MARV entry inh: qHTS for inhibitors of binding or entry into cells for Marburg Virus; Marburg virus pseudotyped entry inhibition, cell reporter; Potency, µM (doses to about 37.8 µM), hits mostly inhibitors; 1.8% of 300,000 active; calls by dose curve; tested in HEK293 cells
A number is an active result; – = inactive; ? = inconclusive; · = no result given; ! = a repeat was not active; [ ] = another dose, or the depositor's remark. Most compounds without a hit are left out; they make up all but 7.8% or so of the library.

SMILES	VACV Venus inh	HCV inh	Vaccinia mCherry	HCMV antiviral	Lassa entry inh	MARV entry inh
CC1Cc2cc(-c3csc(NC(=O)Cc4cccs4)n3)ccc2N1S(C)(=O)=O (stereo not given)	?	6.3µM	?	-100	?	?
COc1ccccc1C(=O)Nc1ccc(C(=O)OCc2cc(=O)n3ccsc3n2)cc1	–	·	–	–	–	·
O=C(CSc1nc2ccsc2c(=O)n1-c1ccc(Cl)cc1)NCc1ccc(Cl)cc1	–	·	–	–	?	·
COc1ccc(NC(=S)N(CCN(C)C)C(C)c2ccco2)cc1 (stereo not given)	–	–	–	-62.0	?	?
Cc1cc(NC(=O)CSc2nnc(-c3ccccc3)o2)no1	–	–	–	–	–	–
O=C1NC(=S)SC1=Cc1cccs1	–	–	–	–	–	–
CCOC(=O)c1cnc(NCc2ccc(OC)cc2OC)c2ccccc12	–[7.34 µM]	·	–[7.34 µM]	–	–	·
Cn1c(=O)oc2cc(S(=O)(=O)N3CCC(C(=O)N4CCN(c5ccccc5F)CC4)CC3)ccc21	–	·	–	–	–	–
O=C(Nc1ccc2c(c1)CCCN2C(=O)c1cccs1)c1c(F)cccc1Cl	·	?	·	-79	·	·
COC(=O)CCc1ccc(OCC(O)CNC(C)C)cc1 (stereo not given)	–	–	–	-64	·	·
NS(=O)(=O)c1ccc(CCNc2nn3c(-c4ccc(F)c(Cl)c4)cnc3s2)cc1	–	·	–	-75.2	·	·
Cc1occc1-c1nnc(SCC(=O)Nc2ccccc2)n1Cc1ccccc1	–	–	–	-62	–	?
Cc1c(N=C2N=C(NC(=O)c3cccs3)c3ccccc32)c(=O)n(-c2ccccc2)n1C	–	10µM	–	–	?	?
O=C(Cc1ccccc1[N+](=O)[O-])Nc1ccccc1C(=O)N1CCCC1	–	–	–	–	–	–
O=C(/C=C/c1cccs1)Nc1ccc(N2CCOCC2)c(S(=O)(=O)Nc2cc(Cl)ccc2Cl)c1	–	?	–	–	–	–
Cc1cccc(C(=O)Oc2c(Br)cc(Br)cc2/C=N/NC(=O)c2ccncc2)c1	–	–	–	-71.1	–	?
Cc1cc(SCC(=O)OC/C(O)=C(\C#N)c2nc3ccccc3[nH]2)c(C)cc1Br	–	–	–	?	?	?
CCOC(=O)[C@]12CCC=C1N(Cc1ccc(Cl)cc1Cl)C(=O)[C@H](CC(=O)NCc1ccc(C)o1)C2	–	·	–	–	·	·
O=[N+]([O-])c1ccc(SCc2c(F)cccc2Cl)nc1	–	–	–	-60.8	–	?
COCCn1c(-c2ccc(OC)cc2)cnc1SCC(=O)Nc1cc(C)on1	–	?	–	-86.2	–	?
COc1ccccc1CNC(=O)c1cnc2sccn2c1=O	–	10µM	–	–	·	·
CCc1ccc(C(=O)NC(Cc2c[nH]c3ccccc23)C(=O)OCC(=O)c2ccc(Br)cc2)cc1 (stereo not given)	–	·	–	–	–	·
CCN1C(=O)[C@H]2[C@H]3[C@H](O)[C@H](O)C/C(=N\OCC[C@@H]4C=C[C@H](OC(C)=O)[C@@H](COC(C)=O)O4)[C@@H]3CC[C@H]2C1=O	·	·	·	·	·	–
N=C(N)c1ccc(OCCCCCOc2ccc(C(=N)N)cc2)cc1	–	2.2µM!	?	-89	?	?
COc1ccccc1N=C(C)C1=C(O)CC(c2ccccc2)CC1=O (stereo not given)	?	?	?	-83.5	?	?
SMILES	VACV Venus inh	HCV inh	Vaccinia mCherry	HCMV antiviral	Lassa entry inh	MARV entry inh
COC(=O)[C@H]1[C@@H](c2ccccc2)NC(=O)N(CCc2cc(OC)c(OC)c(OC)c2)[C@@H]1C	·	·	·	·	·	–
Cc1cc(C)c2cc(C#N)c(SCC(=O)Nc3cc(C)on3)nc2c1	–	–	–	-60.6	·	–
CC(CCN1CCCc2nc(C)c(C)cc21)=NOC[C@@H](O)[C@H]1O[C@@H]2OC(C)(C)O[C@H]2[C@@H]1O	·	·	·	·	?	–
COc1ccc(Nc2nc(-c3cccs3)nc3ccccc23)cc1	?	4.5µM	–	-102	–	?
CCOC(=O)c1c(C)cc(O)c(C=O)c1O	–	·	–	·	·	·
CCc1cc(=O)oc2c3c(cc(OCC(=O)Nc4cccnc4)c12)OC(C)(C)CC3	–	10µM	–	–	·	·
O=C(/C=C/c1ccc(-c2ccccc2[N+](=O)[O-])o1)c1ccccc1	–	–	–	–	–	?
O=S(=O)(NCCc1nnc2ccc(SCc3c(F)cccc3Cl)nn12)c1ccccc1	–	·	–	–	–	·
COc1ccc(-c2cnnc(N/N=C/c3ccc(O)c(O)c3)n2)cc1	–	–	–	–	4.6µM	?
CC(=O)Cc1nsc(NC(=O)c2ccccc2)n1	–	–	·	-64	–	–
Cc1[nH]c2ccc(C(=O)OC(C)C(=O)NC3CCCCC3C)cc2c1C (stereo not given)	·	22.4µM	·	–	·	·
CC1CCCCN1c1ncnc2ccccc12 (stereo not given)	–	?	–	-88	?	?
COc1ccc(CN([C@H](CO)CC(C)C)S(=O)(=O)N(Cc2ccccc2)[C@H](CO)CC(C)C)cc1	12.6µM	?	?	-89.1	·	·
CCc1ccc2nc(N(Cc3cccnc3)C(=O)c3cccs3)sc2c1	–	·	–	-60.6	–	·
Cn1c(=O)c2c(nc(NCCNC(=O)c3ccco3)n2Cc2ccc(Cl)cc2Cl)n(C)c1=O	–	–	–	-74	?	–
CCOc1ccc(-c2cc3c(=O)n(Cc4nc(-c5ccc(OC)cc5OC)oc4C)ccn3n2)cc1Cl	–	·	–	–	?	?
CSc1nnc(CNC(=O)c2cccc3ccccc23)n1-c1ccccc1C	–	·	–	·	·	·
O=C(c1ccc(Cl)c(S(=O)(=O)N2CCCCCC2)c1)N1CCN(c2ccccn2)CC1	?	7.1µM	?	-81	?	?
O=C(N/N=C\c1c(F)c(F)c(F)c(F)c1F)c1ccc(-c2ccccc2)cc1	–	–	–	-69	–	–
Cc1cc(C)n(-c2nc3ccccc3nc2Nc2ccc(Cl)c(Cl)c2)n1	–	·	–	–	–	–
CNC(=O)C1CCC(Cn2c(=O)c3sccc3n(CC(=O)Nc3ccc(C)c(C)c3)c2=O)CC1 (stereo not given)	?	·	?	–	–	·
CN1CCN(S(=O)(=O)c2ccc(NC(=O)c3cccs3)cc2)CC1	–	–	·	–	–	–
COc1ccc(CN2CCN(Cc3ccccc3OC)CC2)cc1	·	–	·	–	·	·
CCN1C(=O)/C(=C\c2nc3ccccc3c(=O)n2CC)c2ccccc21	–	–	–	-94	–	?
Cc1ccccc1CNc1nc(N(C)C)nc2c1cnn2C	–	·	–	–	?	·
COc1ccc(C(=O)CC(=O)C(=O)Nc2ccc(Cl)cc2)cc1	–	–	–	–	–	–
O=C1/C(=C/c2ccncc2)Oc2cc(OS(=O)(=O)c3ccccc3)ccc21	·	?	·	–	·	·
CC1=Nc2cc(C(=O)NCCCN3CCN(C)CC3)ccc2Sc2ccc(C)cc21	·	–	·	–	·	·
CCOC(=O)c1ccc(NS(=O)(=O)c2ccc3c(c2)OCCO3)cc1	–	·	–	–	–	?
Oc1ccc(/C=N\Nc2nncc(-c3ccccc3)n2)cc1	–	?	?	-66	·	·
